Laboratory results taken from PubChem BioAssay AID1159580 (chemical genetic matrix, 2015).
“And” between values parts separate entries of the source, which are not always exact repeats. Equal entries are not always repeated. Screen size: about 5,500 compounds; about 2,000 (36%) were called active. About 18% were inconclusive and are not listed. Cut-off read from the data, not from the text of the source: active = normalized growth mostly below about 0.91 (no sharp cut-off); inconclusive = no clear call, values can overlap the other calls; inactive = mostly above about 0.92. This is one part of the list.

Assay: chemical genetic growth profiling, strain panel (AID 1159580);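 note: tested at 20 µM; growth read once vehicle control cultures reached saturation at 30 °C; 1 = growth at the plate median or of vehicle wells; lower values mean less growth of the strain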
Settings: S. cerevisiae deletion strains, growth OD

Measured: normalized growth

Cc1c(OCC(F)(F)F)ccnc1CS(=O)c1nc2ccccc2[nH]1 (stereo not given)
active: locus YGL078C, strain dbp3, stronger effect = lower value 0.898 | locus YHR079C, strain IRE1, stronger effect = lower value 0.632 | locus YJR066W, strain TOR1, stronger effect = lower value 0.767
inactive: locus YAL013W, strain DEP1, stronger effect = lower value 0.992 | locus YAL021C, strain ccr4, stronger effect = lower value 1.01 | locus YAL026C, strain drs2, stronger effect = lower value 1.02 | locus YAL030W, strain snc1, stronger effect = lower value 1.03 | locus YAL040C, strain CLN3, stronger effect = lower value 0.959 | locus YBL061C, strain skt5, stronger effect = lower value 1.02 | locus YBR009C, strain hhf1, stronger effect = lower value 1.02 | locus YBR021W, strain FUR4, stronger effect = lower value 0.948 | locus YBR023C, strain chs3, stronger effect = lower value 1.02 | locus YBR171W, strain sec66, stronger effect = lower value 1.02 | locus YBR229C, strain ROT2, stronger effect = lower value 0.982 | locus YBR231C, strain swc5, stronger effect = lower value 1.05 | locus YBR279W, strain paf1, stronger effect = lower value 1 | locus YCL011C, strain gbp2, stronger effect = lower value 1.01 | locus YCL016C, strain dcc1, stronger effect = lower value 1.01 | locus YCL029C, strain bik1, stronger effect = lower value 0.971 | locus YCL061C, strain MRC1 (second series), stronger effect = lower value 0.997 | locus YCL061C, strain MRC1, stronger effect = lower value 1.02 | locus YCL069W, strain vba3, stronger effect = lower value 1 | locus YCR088W, strain abp1, stronger effect = lower value 1.01 | locus YDL005C, strain med2, stronger effect = lower value 1.02 | locus YDL035C, strain GPR1, stronger effect = lower value 0.997 | locus YDL040C, strain nat1, stronger effect = lower value 1.03 | locus YDL074C, strain BRE1, stronger effect = lower value 0.937 | locus YDL101C, strain DUN1, stronger effect = lower value 0.959 | locus YDL134C, strain PPH21, stronger effect = lower value 0.997 | locus YDL185W, strain tfp1, stronger effect = lower value 0.98 | locus YDL192W, strain arf1, stronger effect = lower value 0.977 | locus YDR001C, strain nth1, stronger effect = lower value 1.01 | locus YDR069C, strain doa4, stronger effect = lower value 1.01 | locus YDR101C, strain arx1, stronger effect = lower value 0.985 | locus YDR137W, strain rgp1, stronger effect = lower value 1.01 | locus YDR150W, strain NUM1, stronger effect = lower value 0.996 | locus YDR159W, strain sac3, stronger effect = lower value 1.02 | locus YDR162C, strain NBP2, stronger effect = lower value 0.976 | locus YDR195W, strain ref2 1.02 | locus YDR297W, strain sur2, stronger effect = lower value 1.02 | locus YDR318W, strain mcm21, stronger effect = lower value 0.959 | locus YDR334W, strain swr1, stronger effect = lower value 1.01 | locus YDR335W, strain msn5, stronger effect = lower value 1.01 | locus YDR363W, strain ESC2, stronger effect = lower value 0.933 | locus YDR388W, stronger effect = lower value 0.987 | locus YDR392W, strain spt3, stronger effect = lower value 1.03 | locus YDR502C, strain sam2, stronger effect = lower value 0.94 | locus YEL003W, strain gim4, stronger effect = lower value 1.03 | locus YEL037C, strain rad23, stronger effect = lower value 1.01 | locus YEL061C, strain CIN8 (second series), stronger effect = lower value 1.03 | locus YEL061C, strain CIN8, stronger effect = lower value 0.999 | locus YER002W, strain NOP16, stronger effect = lower value 1.02 | locus YER015W, strain faa2, stronger effect = lower value 1.02 | locus YER016W, strain bim1, stronger effect = lower value 1.03 | locus YER110C, stronger effect = lower value 0.969 | locus YER111C, strain swi4, stronger effect = lower value 1.01 | locus YER155C, strain BEM2 (second series), stronger effect = lower value 1.01 | locus YER155C, strain BEM2, stronger effect = lower value 0.988 | locus YER167W, strain BCK2, stronger effect = lower value 0.987 | locus YFR010W, strain ubp6, stronger effect = lower value 1.02 | locus YGL086W, strain mad1, stronger effect = lower value 0.987 | locus YGL167C, strain pmr1, stronger effect = lower value 1.03 | locus YGL173C, strain kem1, stronger effect = lower value 1.04 | locus YGL227W, strain vid30, stronger effect = lower value 1.02 | locus YGL240W, strain doc1, stronger effect = lower value 1.02 | locus YGL248W, strain PDE1, stronger effect = lower value 0.988 | locus YGL253W, strain hxk2, stronger effect = lower value 1.01 | locus YGR078C, strain PAC10, stronger effect = lower value 0.945 | locus YGR135W, strain pre9, stronger effect = lower value 0.944 | locus YGR229C, strain SMI1, stronger effect = lower value 0.951 | locus YGR252W, strain gcn5, stronger effect = lower value 0.943 | locus YHR013C, strain ard1, stronger effect = lower value 0.999 | locus YHR027C, strain rpn1, stronger effect = lower value 1.01 | locus YHR079C, strain IRE1 (second series), stronger effect = lower value 0.976 | locus YHR094C, strain hxt1, stronger effect = lower value 0.994 | locus YHR129C, strain ARP1, stronger effect = lower value 0.991 | locus YHR142W, strain chs7, stronger effect = lower value 1.02 | locus YHR200W, strain rpn10, stronger effect = lower value 0.963 | locus YIL066C, strain RNR3, stronger effect = lower value 0.975 | locus YIL073C, strain SPO22, stronger effect = lower value 1.04 | locus YIL125W, strain kgd1, stronger effect = lower value 0.952 | locus YIR030C, strain dcg1, stronger effect = lower value 0.995 | locus YJL092W, strain hpr5, stronger effect = lower value 1.01 | locus YJL095W, strain BCK1 (second series), stronger effect = lower value 1.02 | locus YJL115W, strain asf1, stronger effect = lower value 1.03 | locus YJL129C, strain trk1, stronger effect = lower value 1.04 | locus YJL134W, strain LCB3, stronger effect = lower value 1 | locus YJL154C, strain vps35, stronger effect = lower value 1.01 | locus YJL164C, strain tpk1, stronger effect = lower value 1.02 | locus YJL166W, strain qcr8, stronger effect = lower value 1.03 | locus YJL168C, strain set2, stronger effect = lower value 0.982 | locus YJL187C, strain SWE1 (second series), stronger effect = lower value 0.951 | locus YJR043C, strain POL32, stronger effect = lower value 0.979
0.937 (inactive) and 0.468 (active): locus YJL095W, strain BCK1, stronger effect = lower value
0.996 (inactive) and 0.482 (active): locus YHR030C, strain SLT2, stronger effect = lower value
